# Results: paper PMC7862700, “An all-to-all approach to the identification of sequence-specific readers for epigenetic DNA modifications on cytosine”
# How the values were obtained:
# Experiment in all cases: DAPPL (digital affinity profiling via proximity ligation, sequencing); 10 mM Tris-HCl pH 7.5, 50 mM NaCl, 1 mM DTT, 4% glycerol, room temperature, 30 min; GST-TFs on glutathione beads, 16-mer random dsDNA library, 0.1% formaldehyde crosslink after washing; high values mean tight binding
# FEV = biological target: T1, FEV (Homo sapiens, UniProt Q99581 1-238); conditions: protein: recombinant; tags: N-terminal GST; dsDNA, one strand shown
# T1 sequence: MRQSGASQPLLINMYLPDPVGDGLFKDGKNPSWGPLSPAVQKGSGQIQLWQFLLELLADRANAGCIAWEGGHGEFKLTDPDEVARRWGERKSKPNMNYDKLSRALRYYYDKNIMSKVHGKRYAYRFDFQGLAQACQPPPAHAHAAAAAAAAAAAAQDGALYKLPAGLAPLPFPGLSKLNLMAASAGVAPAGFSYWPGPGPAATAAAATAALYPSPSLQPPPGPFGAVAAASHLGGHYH
# Procedure, shortened: (§1)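 Yeast served to express human transcription factors as GST fusions, which were then captured on glutathione beads and labelled with DNA barcodes. Pooled with a tag-only sample, they were incubated with 200 nmole of a 16-mer random double-stranded DNA library for 30 min at room temperature in Tris/NaCl/DTT/glycerol buffer, washed, crosslinked with 0.1% formaldehyde, ligated by proximity, amplified by PCR and sequenced. Dividing each hexamer's read frequency for a factor by its frequency for the tag-only sample gives the binding signal.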
# ETV5 = ETV5 (Homo sapiens, UniProt P41161 1-510); conditions: protein: recombinant; tags: N-terminal GST; dsDNA, one strand shown
# Chain of ETV5 (P41161 whole entry): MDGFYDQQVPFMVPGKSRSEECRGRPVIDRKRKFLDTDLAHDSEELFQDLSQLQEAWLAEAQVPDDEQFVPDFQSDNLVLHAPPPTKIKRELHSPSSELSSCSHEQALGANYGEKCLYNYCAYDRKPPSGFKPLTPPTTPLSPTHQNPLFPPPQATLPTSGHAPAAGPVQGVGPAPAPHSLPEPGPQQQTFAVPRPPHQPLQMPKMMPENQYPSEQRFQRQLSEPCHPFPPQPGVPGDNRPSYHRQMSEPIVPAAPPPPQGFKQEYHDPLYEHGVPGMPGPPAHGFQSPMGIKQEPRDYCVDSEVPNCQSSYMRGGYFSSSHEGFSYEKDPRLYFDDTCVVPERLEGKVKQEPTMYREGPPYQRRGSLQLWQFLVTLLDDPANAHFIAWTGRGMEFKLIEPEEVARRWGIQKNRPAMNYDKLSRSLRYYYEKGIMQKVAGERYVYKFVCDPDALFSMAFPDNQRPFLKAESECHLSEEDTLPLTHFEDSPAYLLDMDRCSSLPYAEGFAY
# Procedure, shortened: as §1
# HSF1 = HSF1 (Homo sapiens, UniProt Q00613 1-529); conditions: protein: recombinant; tags: N-terminal GST; chain copies: 3; dsDNA, one strand shown
# Chain of HSF1 (Q00613 whole entry): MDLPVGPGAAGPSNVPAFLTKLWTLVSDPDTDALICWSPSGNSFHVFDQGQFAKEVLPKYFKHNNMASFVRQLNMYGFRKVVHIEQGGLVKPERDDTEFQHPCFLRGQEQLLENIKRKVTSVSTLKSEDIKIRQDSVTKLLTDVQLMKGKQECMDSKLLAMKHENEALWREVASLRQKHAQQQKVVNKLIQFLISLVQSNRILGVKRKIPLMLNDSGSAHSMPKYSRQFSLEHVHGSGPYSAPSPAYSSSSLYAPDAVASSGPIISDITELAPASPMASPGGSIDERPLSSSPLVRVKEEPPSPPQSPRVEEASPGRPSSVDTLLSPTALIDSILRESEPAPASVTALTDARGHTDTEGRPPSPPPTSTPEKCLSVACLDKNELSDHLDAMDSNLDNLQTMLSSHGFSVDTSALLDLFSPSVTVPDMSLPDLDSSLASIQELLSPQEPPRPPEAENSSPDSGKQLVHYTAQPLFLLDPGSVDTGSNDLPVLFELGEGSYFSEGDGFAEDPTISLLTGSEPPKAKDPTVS
# Procedure, shortened: as §1
# SPIC = biological target: T2, SPIC (Homo sapiens, UniProt Q8N5J4 1-248); conditions: protein: recombinant; tags: N-terminal GST; dsDNA, one strand shown
# T2 sequence: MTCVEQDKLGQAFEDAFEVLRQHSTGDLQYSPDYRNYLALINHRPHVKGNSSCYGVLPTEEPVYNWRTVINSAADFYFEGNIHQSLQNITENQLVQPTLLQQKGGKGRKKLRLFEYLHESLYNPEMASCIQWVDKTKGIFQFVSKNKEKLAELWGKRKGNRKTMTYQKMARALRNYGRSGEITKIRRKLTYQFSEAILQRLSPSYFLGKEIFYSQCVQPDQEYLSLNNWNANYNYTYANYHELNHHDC
# Procedure, shortened: as §1
# ELF4 = ELF4 (Homo sapiens, UniProt Q99607 1-663); conditions: protein: recombinant; tags: N-terminal GST; dsDNA, one strand shown
# Chain of ELF4 (Q99607 whole entry): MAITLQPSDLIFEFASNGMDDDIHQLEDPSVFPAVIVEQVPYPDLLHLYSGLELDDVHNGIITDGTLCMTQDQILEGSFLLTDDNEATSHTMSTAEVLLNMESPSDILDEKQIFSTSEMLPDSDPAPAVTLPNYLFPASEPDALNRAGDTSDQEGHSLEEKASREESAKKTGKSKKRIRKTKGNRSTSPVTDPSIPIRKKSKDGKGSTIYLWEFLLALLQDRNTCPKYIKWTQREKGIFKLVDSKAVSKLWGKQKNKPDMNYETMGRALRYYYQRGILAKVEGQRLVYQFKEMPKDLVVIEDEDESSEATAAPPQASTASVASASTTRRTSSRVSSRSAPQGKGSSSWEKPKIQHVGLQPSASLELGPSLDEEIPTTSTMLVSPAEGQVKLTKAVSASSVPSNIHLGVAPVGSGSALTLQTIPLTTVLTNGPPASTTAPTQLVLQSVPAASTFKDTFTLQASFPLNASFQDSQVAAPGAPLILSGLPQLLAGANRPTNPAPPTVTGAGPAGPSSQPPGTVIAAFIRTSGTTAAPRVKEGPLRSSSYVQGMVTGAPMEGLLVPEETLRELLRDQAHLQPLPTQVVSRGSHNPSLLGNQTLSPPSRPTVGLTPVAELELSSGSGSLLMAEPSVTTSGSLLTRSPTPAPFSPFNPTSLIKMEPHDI
# Procedure, shortened: as §1
# ELK4 = biological target: T3, ELK4 (Homo sapiens, UniProt P28324-2 1-405); conditions: protein: recombinant; tags: N-terminal GST; dsDNA, one strand shown
# T3 sequence: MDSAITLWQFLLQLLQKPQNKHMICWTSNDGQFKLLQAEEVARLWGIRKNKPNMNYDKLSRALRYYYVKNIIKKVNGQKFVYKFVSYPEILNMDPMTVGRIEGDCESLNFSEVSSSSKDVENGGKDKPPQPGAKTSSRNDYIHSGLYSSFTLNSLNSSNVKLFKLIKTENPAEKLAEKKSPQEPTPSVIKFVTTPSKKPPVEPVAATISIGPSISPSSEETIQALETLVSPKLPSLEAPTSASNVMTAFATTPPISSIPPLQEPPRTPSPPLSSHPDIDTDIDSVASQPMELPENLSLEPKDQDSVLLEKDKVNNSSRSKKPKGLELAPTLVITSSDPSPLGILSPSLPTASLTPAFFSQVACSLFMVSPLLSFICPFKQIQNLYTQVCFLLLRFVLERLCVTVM
# Procedure, shortened: as §1
# ETV2 = biological target: T4, ETV2 (Homo sapiens, UniProt O00321 1-342); conditions: protein: recombinant; tags: N-terminal GST; dsDNA, one strand shown
# T4 sequence: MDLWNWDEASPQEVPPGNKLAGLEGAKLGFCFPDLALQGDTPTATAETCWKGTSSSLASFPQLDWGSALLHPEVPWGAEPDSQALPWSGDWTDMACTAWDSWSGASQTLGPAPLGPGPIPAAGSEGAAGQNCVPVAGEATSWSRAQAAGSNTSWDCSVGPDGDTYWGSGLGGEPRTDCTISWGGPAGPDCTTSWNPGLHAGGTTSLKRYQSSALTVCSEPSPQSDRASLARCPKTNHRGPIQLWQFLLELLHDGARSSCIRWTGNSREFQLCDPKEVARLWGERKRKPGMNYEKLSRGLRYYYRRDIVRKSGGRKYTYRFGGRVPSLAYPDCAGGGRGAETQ
# Procedure, shortened: as §1
# ELF3 = biological target: T5, ELF3 (Homo sapiens, UniProt P78545 1-371); conditions: protein: recombinant; tags: N-terminal GST; dsDNA, one strand shown
# T5 sequence: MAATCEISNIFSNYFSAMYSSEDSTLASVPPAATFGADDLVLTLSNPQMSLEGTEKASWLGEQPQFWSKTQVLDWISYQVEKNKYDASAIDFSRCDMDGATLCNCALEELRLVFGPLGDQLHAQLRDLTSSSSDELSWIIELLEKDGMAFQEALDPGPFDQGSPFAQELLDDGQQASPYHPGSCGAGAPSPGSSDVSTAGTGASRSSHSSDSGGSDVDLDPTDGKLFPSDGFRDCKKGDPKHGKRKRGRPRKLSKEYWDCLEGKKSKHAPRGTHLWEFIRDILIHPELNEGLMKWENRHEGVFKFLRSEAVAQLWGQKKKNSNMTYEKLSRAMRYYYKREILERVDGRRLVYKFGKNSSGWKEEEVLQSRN
# Procedure, shortened: as §1
# CRX = CRX (Homo sapiens, UniProt O43186 1-299); conditions: protein: recombinant; tags: N-terminal GST; dsDNA, one strand shown
# Chain of CRX (O43186 whole entry): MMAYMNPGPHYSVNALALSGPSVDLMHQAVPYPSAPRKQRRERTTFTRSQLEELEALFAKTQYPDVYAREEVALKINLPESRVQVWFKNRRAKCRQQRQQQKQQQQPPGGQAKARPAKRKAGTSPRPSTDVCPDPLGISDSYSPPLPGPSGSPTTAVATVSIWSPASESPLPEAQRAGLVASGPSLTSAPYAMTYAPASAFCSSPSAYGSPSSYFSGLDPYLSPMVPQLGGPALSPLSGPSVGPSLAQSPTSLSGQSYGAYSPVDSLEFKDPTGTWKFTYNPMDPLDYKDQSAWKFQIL
# Procedure, shortened: as §1
# ETV1 = ETV1 (Homo sapiens, UniProt P50549 1-477); conditions: protein: recombinant; tags: N-terminal GST; dsDNA, one strand shown
# Chain of ETV1 (P50549 whole entry): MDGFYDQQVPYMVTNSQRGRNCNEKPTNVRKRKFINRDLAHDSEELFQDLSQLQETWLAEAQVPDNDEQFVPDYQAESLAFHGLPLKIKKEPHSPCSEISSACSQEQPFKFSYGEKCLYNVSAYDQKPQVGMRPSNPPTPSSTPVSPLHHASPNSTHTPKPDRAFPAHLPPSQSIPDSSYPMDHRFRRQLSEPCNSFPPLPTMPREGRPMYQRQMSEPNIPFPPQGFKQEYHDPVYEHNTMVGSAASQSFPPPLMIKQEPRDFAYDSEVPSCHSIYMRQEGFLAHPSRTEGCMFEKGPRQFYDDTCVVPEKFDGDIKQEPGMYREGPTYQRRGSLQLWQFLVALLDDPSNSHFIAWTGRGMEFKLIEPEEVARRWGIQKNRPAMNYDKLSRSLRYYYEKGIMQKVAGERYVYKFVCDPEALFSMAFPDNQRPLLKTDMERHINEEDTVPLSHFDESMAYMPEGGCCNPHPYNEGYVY
# Procedure, shortened: as §1
# ERF = biological target: T6, ERF (Homo sapiens, UniProt P50548 1-548); conditions: protein: recombinant; tags: N-terminal GST; dsDNA, one strand shown
# T6 sequence: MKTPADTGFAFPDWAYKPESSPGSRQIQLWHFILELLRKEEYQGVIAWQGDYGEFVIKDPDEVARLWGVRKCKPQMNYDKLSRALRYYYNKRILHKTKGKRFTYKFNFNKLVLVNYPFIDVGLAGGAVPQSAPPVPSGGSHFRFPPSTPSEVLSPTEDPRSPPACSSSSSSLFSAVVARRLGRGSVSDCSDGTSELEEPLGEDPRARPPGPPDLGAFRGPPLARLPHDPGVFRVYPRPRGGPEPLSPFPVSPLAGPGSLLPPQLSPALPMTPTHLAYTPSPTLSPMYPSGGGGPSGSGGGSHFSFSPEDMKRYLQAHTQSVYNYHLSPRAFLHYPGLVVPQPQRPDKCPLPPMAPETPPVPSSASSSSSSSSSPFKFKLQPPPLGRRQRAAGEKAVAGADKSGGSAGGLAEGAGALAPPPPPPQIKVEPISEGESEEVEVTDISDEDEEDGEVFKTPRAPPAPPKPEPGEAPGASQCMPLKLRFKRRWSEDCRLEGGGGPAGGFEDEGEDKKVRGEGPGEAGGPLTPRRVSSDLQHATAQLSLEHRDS
# Procedure, shortened: as §1
# ETV3L = biological target: T7, ETV3L (Homo sapiens, UniProt Q6ZN32 1-361); conditions: protein: recombinant; tags: N-terminal GST; dsDNA, one strand shown
# T7 sequence: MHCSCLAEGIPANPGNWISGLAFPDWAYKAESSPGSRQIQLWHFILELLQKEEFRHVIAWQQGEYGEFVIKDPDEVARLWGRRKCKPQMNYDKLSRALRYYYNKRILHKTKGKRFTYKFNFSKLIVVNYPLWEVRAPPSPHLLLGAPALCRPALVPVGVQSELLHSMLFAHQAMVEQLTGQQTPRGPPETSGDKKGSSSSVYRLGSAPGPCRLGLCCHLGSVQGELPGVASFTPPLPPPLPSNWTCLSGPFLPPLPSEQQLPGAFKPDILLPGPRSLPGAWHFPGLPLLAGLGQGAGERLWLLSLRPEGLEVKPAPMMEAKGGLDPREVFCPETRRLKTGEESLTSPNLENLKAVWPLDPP
# Procedure, shortened: as §1
# ETS2 = biological target: T8, ETS2 (Homo sapiens, UniProt P15036 1-469); conditions: protein: recombinant; tags: N-terminal GST; dsDNA, one strand shown
# T8 sequence: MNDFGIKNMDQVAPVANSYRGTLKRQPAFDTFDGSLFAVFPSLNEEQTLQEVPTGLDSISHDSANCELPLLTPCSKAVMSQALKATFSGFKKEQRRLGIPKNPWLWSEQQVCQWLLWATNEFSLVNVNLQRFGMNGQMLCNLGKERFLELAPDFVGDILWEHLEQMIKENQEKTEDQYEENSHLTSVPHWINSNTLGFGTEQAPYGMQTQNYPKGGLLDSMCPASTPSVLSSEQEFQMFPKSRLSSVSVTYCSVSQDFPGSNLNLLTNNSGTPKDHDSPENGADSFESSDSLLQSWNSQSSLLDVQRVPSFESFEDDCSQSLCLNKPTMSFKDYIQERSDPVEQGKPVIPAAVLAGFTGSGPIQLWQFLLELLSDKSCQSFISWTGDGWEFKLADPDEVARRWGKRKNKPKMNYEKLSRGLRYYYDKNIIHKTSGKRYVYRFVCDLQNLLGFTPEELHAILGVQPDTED
# Procedure, shortened: as §1
# SPDEF = biological target: T9, SPDEF (Homo sapiens, UniProt O95238 1-335); conditions: protein: recombinant; tags: N-terminal GST; dsDNA, one strand shown
# T9 sequence: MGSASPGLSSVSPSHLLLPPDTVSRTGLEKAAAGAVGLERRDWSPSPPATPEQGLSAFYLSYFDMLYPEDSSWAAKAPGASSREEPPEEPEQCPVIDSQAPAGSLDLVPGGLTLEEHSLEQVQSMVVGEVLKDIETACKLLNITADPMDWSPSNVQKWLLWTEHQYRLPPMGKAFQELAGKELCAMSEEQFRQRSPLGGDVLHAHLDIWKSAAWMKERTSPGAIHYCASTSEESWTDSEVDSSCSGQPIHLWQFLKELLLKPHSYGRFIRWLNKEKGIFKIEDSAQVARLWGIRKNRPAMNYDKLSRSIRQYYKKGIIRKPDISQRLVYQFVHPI
# Procedure, shortened: as §1
# ETV7 = biological target: T10, ETV7 (Homo sapiens, UniProt Q9Y603 1-341); conditions: protein: recombinant; tags: N-terminal GST; dsDNA, one strand shown
# T10 sequence: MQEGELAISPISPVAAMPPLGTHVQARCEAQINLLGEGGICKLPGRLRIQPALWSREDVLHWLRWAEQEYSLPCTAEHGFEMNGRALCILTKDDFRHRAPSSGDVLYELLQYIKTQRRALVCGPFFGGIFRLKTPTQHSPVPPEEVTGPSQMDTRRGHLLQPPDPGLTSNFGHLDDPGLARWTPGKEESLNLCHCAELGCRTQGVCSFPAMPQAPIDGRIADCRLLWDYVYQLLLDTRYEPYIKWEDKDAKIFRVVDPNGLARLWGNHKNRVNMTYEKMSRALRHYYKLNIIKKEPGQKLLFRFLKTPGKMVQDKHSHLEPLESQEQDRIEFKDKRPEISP
# Procedure, shortened: as §1
# ELF5 = biological target: T11, ELF5 (Homo sapiens, UniProt Q9UKW6-2 1-255); conditions: protein: recombinant; tags: N-terminal GST; dsDNA, one strand shown
# T11 sequence: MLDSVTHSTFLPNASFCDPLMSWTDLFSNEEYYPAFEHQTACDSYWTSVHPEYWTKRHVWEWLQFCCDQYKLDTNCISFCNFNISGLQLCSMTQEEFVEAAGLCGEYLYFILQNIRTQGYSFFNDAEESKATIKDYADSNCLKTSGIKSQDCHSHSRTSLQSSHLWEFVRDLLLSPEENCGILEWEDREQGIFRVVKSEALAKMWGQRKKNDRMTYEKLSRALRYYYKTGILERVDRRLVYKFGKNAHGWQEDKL
# Procedure, shortened: as §1
# ETV3 = biological target: T12, ETV3 (Homo sapiens, UniProt P41162-2 1-143); conditions: protein: recombinant; tags: N-terminal GST; dsDNA, one strand shown
# T12 sequence: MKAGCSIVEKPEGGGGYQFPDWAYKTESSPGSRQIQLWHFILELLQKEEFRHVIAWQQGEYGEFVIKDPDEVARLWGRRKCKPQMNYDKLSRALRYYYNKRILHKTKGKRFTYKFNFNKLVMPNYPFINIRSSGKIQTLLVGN
# Procedure, shortened: as §1
# ETV6 = ETV6 (Homo sapiens, UniProt P41212 1-452); conditions: protein: recombinant; tags: N-terminal GST; dsDNA, one strand shown
# Chain of ETV6 (P41212 whole entry): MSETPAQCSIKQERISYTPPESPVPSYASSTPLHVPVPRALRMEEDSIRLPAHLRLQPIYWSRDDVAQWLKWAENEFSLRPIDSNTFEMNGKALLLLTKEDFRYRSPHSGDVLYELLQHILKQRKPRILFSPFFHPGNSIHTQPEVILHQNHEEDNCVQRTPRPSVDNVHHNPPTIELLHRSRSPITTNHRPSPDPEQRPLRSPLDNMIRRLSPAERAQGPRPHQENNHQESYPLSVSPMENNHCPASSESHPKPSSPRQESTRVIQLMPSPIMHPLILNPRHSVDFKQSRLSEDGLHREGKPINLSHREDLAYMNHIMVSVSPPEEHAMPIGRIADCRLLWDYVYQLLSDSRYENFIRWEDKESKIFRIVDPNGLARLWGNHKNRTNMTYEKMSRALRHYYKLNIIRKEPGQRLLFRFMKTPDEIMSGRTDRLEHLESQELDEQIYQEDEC
# Procedure, shortened: as §1
sequence,measurement,setting,value
TATGGG,binding signal,FEV,"1.13 fold enrichment (6-mer frequency, TF over GST control)"
same,binding signal,ETV5,"1.18 fold enrichment (6-mer frequency, TF over GST control)"
same,binding signal,HSF1,"1.1 fold enrichment (6-mer frequency, TF over GST control)"
same,binding signal,SPIC,"1.32 fold enrichment (6-mer frequency, TF over GST control)"
same,binding signal,ELF4,"1.18 fold enrichment (6-mer frequency, TF over GST control)"
same,binding signal,ELK4,"1.14 fold enrichment (6-mer frequency, TF over GST control)"
same,binding signal,ETV2,"1.11 fold enrichment (6-mer frequency, TF over GST control)"
same,binding signal,ELF3,"1.18 fold enrichment (6-mer frequency, TF over GST control)"
same,binding signal,CRX,"1.36 fold enrichment (6-mer frequency, TF over GST control)"
same,binding signal,ETV1,"1.2 fold enrichment (6-mer frequency, TF over GST control)"
same,binding signal,ERF,"1.19 fold enrichment (6-mer frequency, TF over GST control)"
same,binding signal,ETV3L,"1.13 fold enrichment (6-mer frequency, TF over GST control)"
same,binding signal,ETS2,"1.15 fold enrichment (6-mer frequency, TF over GST control)"
same,binding signal,SPDEF,"1.14 fold enrichment (6-mer frequency, TF over GST control)"
same,binding signal,ETV7,"1.24 fold enrichment (6-mer frequency, TF over GST control)"
same,binding signal,ELF5,"1.16 fold enrichment (6-mer frequency, TF over GST control)"
same,binding signal,ETV3,"1.17 fold enrichment (6-mer frequency, TF over GST control)"
same,binding signal,ETV6,"1.34 fold enrichment (6-mer frequency, TF over GST control)"
